Tested on: Aedes aegypti larvae
Assay: larval motility relative to same well at 0 h (fraction); higher = more motile (less active compound), active = 0.4 or less
Conditions: 10 µM
Method in brief: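 Compounds at 10 µM (1% v/v DMSO) were applied to about 10 Aedes aegypti larvae per well in 100 µL, with every plate including solvent and larvicide control wells. Motility movies were taken with INVAPP at 0, 2 and 24 h, and results are medians of three independent larval batches. Relative motility is each well's score expressed as a fraction of its own first score.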

| SMILES | larval motility (2 h) | larval motility (24 h) |
| --- | --- | --- |
| Cc1c[nH]c(=O)nc1NCc1ccccc1 | 1.16 (inactive) | 0.91 (inactive) |
| Cc1[nH]c2ccccc2c1CCNCc1ccc(/C=C/C(=O)NO)cc1 | 1.05 (inactive) | 1.18 (inactive) |
| O=c1oc2ccc(Br)cc2cc1CSc1ncc[nH]1 | 0.806 (inactive) | 0.972 (inactive) |
| O=C(O)c1cc(-c2ccccc2)nc2ccccc12 | 0.53 (inactive) | 0.971 (inactive) |
| Nc1nc(NC2Cc3ccc(F)cc3C2)nc(N2CCCCC2)n1 (configuration not stated) | 0.662 (inactive) | 0.628 (inactive) |
| CC[C@@]1(O)C(=O)OCc2c1cc1n(c2=O)Cc2cc3c(CN(C)C)c(O)ccc3nc2-1 | 0.831 (inactive) | 0.876 (inactive) |
| O=C(O)c1sccc1S(=O)(=O)n1ccc2cc(Br)ccc21 | 0.657 (inactive) | 0.741 (inactive) |
| Nc1nnc(-c2ccc(Cl)cc2)s1 | 0.916 (inactive) | 0.877 (inactive) |
| Nc1nc(O)c2ncn(COCCO)c2n1 | 0.732 (inactive) | 0.823 (inactive) |
| O=C(/C=C\n1cnc(-c2cc(C(F)(F)F)cc(C(F)(F)F)c2)n1)NNc1ccccn1 | 1.12 (inactive) | 1.17 (inactive) |
| CC[C@@]1(O)C(=O)OCc2c1cc1n(c2=O)Cc2cc3c([N+](=O)[O-])cccc3nc2-1 | 0.324 (active) | 0.433 (inactive) |
| CCOC(=O)/C=C/[C@H](C[C@@H]1CCNC1=O)NC(=O)[C@H](CC)n1cccc(NC(=O)c2cc(C)on2)c1=O | 1.27 (inactive) | 0.871 (inactive) |
| O=C(NCc1ccccc1Cl)c1cnc2ccccc2n1 | 1.23 (inactive) | 0.674 (inactive) |
| O=S(=O)(NCB(O)O)c1cc2c(Cl)ccc(Cl)c2s1 | 0.568 (inactive) | 0.742 (inactive) |
| Cc1cc(Nc2ccc(F)cc2)nc(SCc2nc3ccccc3[nH]2)n1 | 0.661 (inactive) | 0.622 (inactive) |
| COc1cc2c(O)c3c(c(-c4ccc5c(c4)OCO5)c2cc1OC)C(=O)OC3 | 0.887 (inactive) | 0.868 (inactive) |

| SMILES | larval motility (2 h) | larval motility (24 h) |
| --- | --- | --- |
| O=C(CCc1ccc2c(c1)OCO2)NCc1ccc(-c2ccccc2F)cc1 | 0.778 (inactive) | 0.677 (inactive) |
| CO[C@@]1(NC(=O)Cc2cccs2)C(=O)N2C(C(=O)O)=C(COC(N)=O)CS[C@@H]21 | 0.909 (inactive) | 1.17 (inactive) |
| O=C(O)COc1cccc2c1CC[C@](O)(COC(=O)N(c1ccccc1)c1ccccc1)C2 | 0.909 (inactive) | 0.745 (inactive) |
| Cc1cc(C)n2nc(C(=O)NS(=O)(=O)c3c(C)cccc3OC(F)(F)F)nc2n1 | 1.04 (inactive) | 1.13 (inactive) |
| COc1ccc(C2=CC(c3c(F)cccc3Cl)n3ncnc3N2)cc1 (configuration not stated) | 0.637 (inactive) | 0.619 (inactive) |
| O=C(c1nc2c(C(F)(F)F)cc(C3CC3)cn2c1Cl)N1CCN([C@H]2CC[C@H](O)CC2)C(=O)C1 | 0.697 (inactive) | 0.894 (inactive) |
| c1ccc(Cn2c(-c3ccccn3)nc3ccccc32)cc1 | 1.19 (inactive) | 1.02 (inactive) |
| O=C(O)C[C@H]1CC[C@H](c2ccc(-c3ccc(Nc4ccc(C(F)(F)F)nc4)cn3)cc2)CC1 | 0.644 (inactive) | 0.489 (inactive) |
| COc1cc(C2C3=C(CC(C)(C)CC3=O)Nc3ccccc3N2C(C)=O)ccc1OCc1ccccc1 (configuration not stated) | 0.542 (inactive) | 0.617 (inactive) |
| CCC(C)(C)c1ccc(CC(C)CN2C[C@@H](C)O[C@@H](C)C2)cc1 (some centres not stated) | 0.895 (inactive) | 0.765 (inactive) |
| CCOc1ccc(C(=O)NCCc2ccccc2)cc1 | 1.05 (inactive) | 0.979 (inactive) |
| Nc1nnnn1CCOc1c2[nH]c3ccc(Cl)cc3c2cc2c1[nH]c1ccc(Cl)cc12 | 0.958 (inactive) | 1.16 (inactive) |
| NC(=O)c1ccccc1NC(=O)c1ccc(C(=O)Nc2ccccc2C(N)=O)cc1 | 0.724 (inactive) | 0.755 (inactive) |
| NS(=O)(=O)c1ccc(NC(=O)NC(c2ccccc2)c2ccccc2)cc1 | 0.491 (inactive) | 0.689 (inactive) |
| CC(C)N(c1cc(-c2ccccc2)sc1C(=O)O)C(=O)[C@H]1CC[C@H](C)CC1 | 0.697 (inactive) | 0.742 (inactive) |
